± gives the standard deviation of the averaged measurements. Over roughly 33,000 sequences, “E-score (dimensionless, -0.5 to 0.5)” has its median near -0.049; the highest 2% begin near 0.37. The full list was thinned out, with the highest values kept by preference.
tested on: T1, PmTbr T-box DNA-binding domain (GST fusion); assay: PBM E-score of 8-mer (E-score (dimensionless, -0.5 to 0.5)); Tbr is Tbrain of the sea star Patiria miniata (Pm) or the sea urchin Strongylocentrotus purpuratus (Sp); higher = stronger binding preference; details: the construct has about 5 more residues each side
T1 sequence: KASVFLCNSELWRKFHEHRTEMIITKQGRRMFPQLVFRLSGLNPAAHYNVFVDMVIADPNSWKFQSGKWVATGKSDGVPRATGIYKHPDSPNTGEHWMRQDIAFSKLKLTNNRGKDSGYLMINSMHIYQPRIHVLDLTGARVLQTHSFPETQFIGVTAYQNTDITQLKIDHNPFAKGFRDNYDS
Method: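 Universal protein-binding microarray (Agilent AMADID 016060, 60-bp probes with a 35-bp variable region) incubated with 200 nM GST-fused Patiria miniata Tbr T-box DNA-binding domain (residues 272-466) in PBS pH 7.5. Scored for every ungapped 8-mer (given with its reverse complement) by the Universal PBM Analysis Suite as E-score (modified Wilcoxon-Mann-Whitney enrichment, range -0.5 to 0.5; >0.45 counts as bound) and Z-score of median probe intensity. Two replicate arrays (datasets 1 and 2).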

| Sequence | PBM E-score of 8-mer |
| --- | --- |
| ACTCTCCG | -0.0258 ± 0.0077 |
| AGGGCAAG | -0.2 ± 0.018 |
| ATCTTACC | -0.327 ± 0.021 |
| CTGTTACA | 0.197 ± 0.0076 |
| GCGCGCGA | 0.2759 ± 0.00057 |
| CTCGTCAA | 0.141 ± 0.04 |
| GACAACAC | 0.391 ± 0.014 |
| ACCACCCC | 0.191 ± 0.072 |
| ATGTCGCA | 0.254 ± 0.049 |
| GTAGGTGA | 0.397 ± 0.02 |
| AGTTGTTG | 0.195 ± 0.0086 |
| CTTGGGGA | -0.196 ± 0.039 |
| AGGCGTTA | 0.4486 ± 0.0021 |
| CCCCTAAG | -0.0688 ± 0.042 |
| CGTCACAG | 0.243 ± 0.014 |
| GCTCTAAC | 0.0585 ± 0.0059 |
| ACACTGTG | 0.227 ± 0.0059 |
| AACCTATG | -0.141 ± 0.019 |
| ATGACAAA | -0.0227 ± 0.073 |
| CCTCTTAG | -0.103 ± 0.0023 |
| ATTGTCGC | 0.292 ± 0.024 |
| CTCTTCTA | -0.215 ± 0.1 |
| AGTTGGCG | 0.229 ± 0.039 |
| GGTCACAC | 0.4613 ± 0.0012 |
| AGGGATAC | -0.319 ± 0.026 |

| Sequence | PBM E-score of 8-mer |
| --- | --- |
| ACGAGGTA | -0.046 ± 0.031 |
| ACCTAGTG | 0.223 ± 0.013 |
| CCCAAACG | -0.119 ± 0.045 |
| ACAACACA | 0.347 ± 0.033 |
| ACACTTGA | 0.369 ± 0.029 |
| AAGTGCGG | 0.247 ± 0.0065 |
| GGTGTCAC | 0.481 ± 0.0062 |
| ACACATAG | 0.268 ± 0.022 |
| GTGTGATA | 0.46 ± 0.006 |
| GTAGGTAA | -0.141 ± 0.024 |
| GTGTGCGA | 0.3565 ± 0.0019 |
| ACAGGTGA | 0.406 ± 0.0049 |
| AAGTGTGA | 0.48967 ± 0.00029 |
| GAGTGTAA | 0.169 ± 0.061 |
| AACGAGCC | -0.319 ± 0.096 |
| AGTCGCAA | 0.147 ± 0.026 |
| AATTCGCA | 0.339 ± 0.032 |
| AAGAATGT | -0.0657 ± 0.011 |
| CTGTGTGC | -0.0563 ± 0.038 |
| CATCAAAC | -0.0906 ± 0.034 |
| GGTGTTAA | 0.479 ± 0.0049 |
| ACGTCACA | 0.258 ± 0.021 |
| ACATTACC | -0.144 ± 0.023 |
| CAGAGGTC | -0.0549 ± 0.0023 |
| CCAACACC | 0.443 ± 0.011 |

| Sequence | PBM E-score of 8-mer |
| --- | --- |
| ATGTAGAC | -0.237 ± 0.043 |
| ATAGTAAG | -0.216 ± 0.029 |
| AGGGTGGC | 0.191 ± 0.011 |
| CTAAGTGA | 0.225 ± 0.032 |
| CGTTAACA | 0.372 ± 0.044 |
| CACACTGC | 0.168 ± 0.039 |
| CGTTAGCA | 0.394 ± 0.012 |
| CAGCGGTA | -0.061 ± 0.018 |
| AGTGGCAC | 0.334 ± 0.008 |
| GGTTCACA | 0.372 ± 0.0038 |
| AAGGTGCA | 0.4 ± 0.011 |
| CCACATTC | 0.104 ± 0.038 |
| CGAGTTAG | -0.0558 ± 0.052 |
| CCCCTAGG | -0.0463 ± 0.05 |
| AGAGTTCG | -0.201 ± 0.018 |
| GCTGACTA | -0.0402 ± 0.059 |
| AAGCGAAT | -0.167 ± 0.0081 |
| CAACACGA | 0.161 ± 0.015 |
| AGAACCCT | -0.229 ± 0.014 |
| TAGTTCGA | 0.16 ± 0.056 |
| GAGTGCCA | 0.242 ± 0.0057 |
| AATAGGTC | -0.258 ± 0.012 |
| TCACCTCA | 0.437 ± 0.00059 |
| GCCACACC | 0.394 ± 0.024 |
| TCCATCGA | -0.121 ± 0.022 |

| Sequence | PBM E-score of 8-mer |
| --- | --- |
| AAGTGTAA | 0.381 ± 0.05 |
| GGAGTGGA | -0.0457 ± 0.03 |
| CAGTGGAG | -0.068 ± 0.012 |
| CGTGTTTC | 0.126 ± 0.034 |
| CACTTGTC | 0.402 ± 0.0079 |
| AAGCGTGG | 0.0213 ± 0.089 |
| TATGATAA | -0.0124 ± 0.036 |
| AGTAGGTC | -0.148 ± 0.05 |
| ACCAGCCT | -0.14 ± 0.082 |
| ACCTGGGG | 0.0226 ± 0.0096 |
| AGTGTGTA | 0.172 ± 0.073 |
| ATTCGCAA | 0.298 ± 0.027 |
| CTCACATC | 0.3693 ± 0.0021 |
| GCGCACCA | -0.0144 ± 0.01 |
| CGGTGGCA | 0.147 ± 0.031 |
| GCTCACAA | 0.132 ± 0.037 |
| CTCGCTAC | 0.0679 ± 0.05 |
| TCTGGAAA | -0.131 ± 0.019 |
| CACTTGCA | 0.349 ± 0.0093 |
| AGTGTCGG | 0.38 ± 0.0074 |
| AACCTCGA | 0.0311 ± 0.022 |
| CACTTCAC | 0.396 ± 0.012 |
| ACCCCCTG | 0.0477 ± 0.028 |
| AACACGGT | 0.133 ± 0.049 |
| AATTCACA | 0.2798 ± 0.0014 |

| Sequence | PBM E-score of 8-mer |
| --- | --- |
| GCCACCCC | 0.208 ± 0.0084 |
| CAGCATTA | -0.0723 ± 0.024 |
| ACTAGGTA | -0.23 ± 0.039 |
| GCGTGCTA | 0.261 ± 0.0046 |
| AGTCATCG | -0.153 ± 0.0094 |
| CCTCCACA | 0.233 ± 0.021 |
| CGGTGCCA | 0.195 ± 0.0034 |
| CACGGGTC | 0.0871 ± 0.051 |
| ACTCGCGA | 0.38 ± 0.0065 |
| CCACTTTC | 0.104 ± 0.06 |
| CGTGTTGA | 0.295 ± 0.028 |
| CCACCTAG | 0.264 ± 0.0049 |
| CCTAAGAC | -0.178 ± 0.094 |
| CCCACGCC | 0.08239 ± 0.00072 |
| CGTACTGA | -0.105 ± 0.017 |
| CGCGAGAA | 0.32 ± 0.0046 |
| CAACACCC | 0.444 ± 0.015 |
| GGTTGTCA | 0.342 ± 0.0085 |
| ACGGTGTG | 0.324 ± 0.012 |
| CCTTCTCC | -0.0679 ± 0.015 |
| AGGTGATG | 0.4179 ± 0.0014 |
| AGAGGTGA | 0.352 ± 0.015 |
| ACACTTAA | 0.362 ± 0.031 |
| AAAGGTGC | 0.422 ± 0.015 |
| GGTGGCAC | 0.38829 ± 0.00023 |

| Sequence | PBM E-score of 8-mer |
| --- | --- |
| AGGTGAGG | 0.428 ± 0.013 |
| CAGGTGCC | 0.4 ± 0.0072 |
| TACCTATA | -0.137 ± 0.041 |
| AGTATAAT | -0.0999 ± 0.092 |
| GAACCTAC | -0.179 ± 0.00047 |
| AGTGCGAC | 0.37 ± 0.012 |
| AGTGTCCC | 0.176 ± 0.004 |
| CACTGCTG | -0.132 ± 0.038 |
| GCCACTTA | 0.232 ± 0.021 |
| GACACAGC | 0.1102 ± 0.00023 |
| ATGAGGTA | -0.093 ± 0.027 |
| AAGGTGCT | 0.441 ± 0.0066 |
| AAGGTGCG | 0.45 ± 0.014 |
| CATTAGAC | -0.177 ± 0.0077 |
| ACGTGAGG | 0.159 ± 0.04 |
| AGCACCGC | 0.0529 ± 0.038 |
| CCGCGAAA | 0.305 ± 0.027 |
| CCCACCAC | -0.0276 ± 0.048 |
| CTGTAGCA | -0.0144 ± 0.079 |
| TGCCATAA | 0.0817 ± 0.098 |
| GAACTATC | -0.095 ± 0.022 |
| ATGTCAAC | 0.171 ± 0.006 |
| CTGTCACA | 0.4 ± 0.0052 |
| AACACGAG | 0.132 ± 0.0066 |
| AAAGGTAC | -0.152 ± 0.021 |

| Sequence | PBM E-score of 8-mer |
| --- | --- |
| AACACACT | 0.229 ± 0.021 |
| CGAACACC | 0.3416 ± 0.0028 |
| AACACGCT | 0.197 ± 0.011 |
| CTTGTTAA | 0.236 ± 0.09 |
| ACAAGTGG | 0.375 ± 0.017 |
| AGTTCTTG | -0.0105 ± 0.0029 |
| ACACGTTC | 0.337 ± 0.013 |
| CGCTTCAG | -0.0405 ± 0.068 |
| CACCTCAG | 0.42 ± 0.0057 |
| GCTTGTAA | -0.0775 ± 0.029 |
| AGTGCGGA | 0.265 ± 0.0086 |
| AAGTGCCA | 0.41 ± 0.0065 |
| CTTACACC | 0.395 ± 0.013 |
| AAAAGACT | -0.205 ± 0.034 |
| AGTGAGAG | 0.312 ± 0.022 |
| ATTTCACG | 0.319 ± 0.026 |
| ACCGACCC | 0.00535 ± 0.068 |
| AGTGTTGA | 0.395 ± 0.022 |
| TCTAAGAA | -0.239 ± 0.028 |
| GGGTAGGA | -0.205 ± 0.052 |
| CCCCTACG | -0.0948 ± 0.0047 |
| ATGCCAGC | -0.0462 ± 0.0027 |
| GACTGAGA | -0.181 ± 0.085 |
